Experimental data: PubChem BioAssay AID651687 (Broad Institute, 2012)
Values joined by “and” are separate entries in the source; they are usually repeats but may differ in a detail not shown here. Identical values can stand only once. The whole screen tested about 350,000 compounds, of which about 600 (0.17%) were called active.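 The calls were made as follows: active = every replicate shows inhibition of at least 40%; inconclusive = mean inhibition at least 40% but some replicate below; inactive = the rest.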 This excerpt belongs to a sample that is enriched for actives.

experiment: compounds lowering acetylated PGC1a in cells – cell-based, U2OS, AlphaScreen, inhibitor mode, primary screen (AID 651687); details: U2OS PGC1a acetylation, AlphaScreen anti-acetyl-lysine; at 15.6 µM; active compounds read high; with virally co-expressed GCN5 acetyltransferase;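 also: 0% = neutral control wells and 100% = positive control wells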

Row | Compound | inhibition
1 | CC/C(=N\NC(=O)c1ccccc1Cl)c1ccc(Br)s1 | 82.8% (active)
2 | COc1ccccc1CN1[C@@H]2CNC[C@H]1C2c1ccc(-c2cccc(C#N)c2)cc1 (some centres undefined) | 1.68% (inactive) and -10% (inactive)
3 | C[C@H](CO)N1C[C@H](C)[C@H](CN(C)C)Oc2ncc(/C=C/c3ccccc3)cc2C1=O | -8.6% (inactive) and 4.49% (inactive)
4 | Cc1noc(C)c1NC(=O)N(C)C[C@@H]1OCCCC[C@H](C)Oc2ccc(NS(=O)(=O)c3c(C)noc3C)cc2C(=O)N([C@@H](C)CO)C[C@@H]1C | -1.1% (inactive)
5 | CC(C)NC(=O)Nc1ccc2c(c1)C(=O)N([C@@H](C)CO)C[C@@H](C)[C@H](CN(C)S(=O)(=O)c1ccccc1)OCCCC[C@@H](C)O2 | 124% (active)
6 | COc1ccc(-c2cnc3c(c2)C(=O)N([C@@H](C)CO)C[C@H](C)[C@@H](CN(C)C(=O)C2CC2)O3)cc1 | -1.45% (inactive)
7 | C[C@H](CO)N1C[C@H](C)[C@@H](CN(C)Cc2ccc(C(F)(F)F)cc2)Oc2ccc(NC(=O)Cn3cnnn3)cc2CC1=O | 6.38% (inactive)
8 | CO[C@H]1CN(C)C(=O)c2ccc(NC(=O)c3nc4ccccc4s3)cc2OC[C@@H](C)N(Cc2cncnc2)C[C@H]1C | 10.9% (inactive)
9 | O=C(Nn1cnnc1)c1ccc([N+](=O)[O-])cc1 | -2.58% (inactive)
10 | CN(C)C(=O)c1ccc(-c2ccc(C3[C@@H]4CN(C(=O)Nc5ccccc5)C[C@H]3N4)cc2)cc1 (some centres undefined) | -6.33% (inactive)
11 | C/C=C/c1ccc([C@H]2[C@H]3CN(S(=O)(=O)c4ccccc4)CCCCN3[C@H]2CO)cc1 | -5.04% (inactive)
12 | CO[C@H]1CN(C)C(=O)c2cc(NC(=O)c3nc4ccccc4s3)ccc2OC[C@H](C)N(Cc2cccnc2)C[C@@H]1C | 7.17% (inactive)
13 | C[C@@H](O)C#Cc1ccc([C@H]2[C@H](CO)N3CCCCN(C(=O)c4ccc(F)cc4)C[C@@H]23)cc1 | -2.34% (inactive)
14 | Cc1cc(C)nc(SC(C)C(=O)N/N=C/c2cccs2)n1 (centres undefined) | -4.85% (inactive)
15 | Cc1ccc(S(=O)(=O)Nc2ccc3c(c2)C(=O)N([C@H](C)CO)C[C@@H](C)[C@H](CN(C)Cc2ccccc2)O3)cc1 | -12.1% (inactive)
16 | COc1ccc(-c2ccc(CCC(=O)O)n2NC(=O)c2ccc(C(C)(C)C)cc2)cc1 | 43.5% (active)
17 | Cc1nc2ccccc2c(=O)n1NC(=O)c1ccc(Cl)c([N+](=O)[O-])c1 | 44.8% (active)
18 | C[C@@H]1CN([C@@H](C)CO)C(=O)c2cc(NS(C)(=O)=O)ccc2O[C@H]1CN(C)C(=O)Nc1ccc(F)cc1 | 0.678% (inactive)
19 | C[C@H](CO)N1C[C@H](C)[C@H](CN(C)Cc2ccc(C(=O)O)cc2)Oc2ccc(NC(=O)NC3CCCCC3)cc2C1=O | 6.53% (inactive)
20 | C[C@H]1CN([C@@H](C)CO)C(=O)c2cc(C#CC3CCCCC3)cnc2O[C@@H]1CN(C)C(=O)Cc1ccccn1 | -16.1% (inactive)
21 | C[C@@H]1CN([C@@H](C)CO)C(=O)c2cc(/C=C/c3ccccc3)cnc2O[C@H]1CN(C)C(=O)Nc1ccc(C(F)(F)F)cc1 | -1.88% (inactive)
22 | COc1ccc(C(N)c2csc(NC(=O)Nc3cccc(C(F)(F)F)c3)n2)cc1 (centres undefined) | -29.2% (inactive)
23 | O=C(C1CC1)N1CC(=O)N2[C@H](CO)[C@@H](c3ccc(-c4ccccc4F)cc3)[C@@H]2C1 | 6.24% (inactive)
24 | O=C(C[C@H]1C=C[C@H](NC(=O)c2cnccn2)[C@@H](CO)O1)NCc1ccccc1F | -5.81% (inactive)
25 | CCCNC(=O)C[C@H]1CC[C@@H]2[C@H](COC[C@H](O)CN2S(=O)(=O)c2ccccc2F)O1 | -0.728% (inactive)

Row | Compound | inhibition
26 | COc1ccc(NC(=O)N2C[C@H](O)COC[C@H]3O[C@@H](CC(=O)NC4Cc5ccccc5C4)CC[C@@H]32)cc1 | 1.58% (inactive)
27 | COCC(=O)N1CC2(CN(C(=O)c3cccnc3)C2)c2c([nH]c3cc(OC)ccc23)[C@H]1CO | 3.03% (inactive)
28 | C[C@@H]1CN([C@H](C)CO)S(=O)(=O)c2ccc(C#CC3CCCC3)cc2O[C@@H]1CN(C)Cc1ccccc1C(=O)O | -5.77% (inactive)
29 | O=C(C[C@@H]1C[C@@H]2c3cc(NC(=O)Nc4ccccc4F)ccc3O[C@@H]2[C@@H](CO)O1)NCCc1ccccc1 | 9.83% (inactive)
30 | C[C@H]1CN([C@@H](C)CO)C(=O)c2cccc(NC(=O)Nc3ccccc3)c2O[C@H]1CN(C)S(=O)(=O)c1ccc(F)cc1 | -3.23% (inactive)
31 | Cc1nc(=O)c(-c2ccccc2)c(C)n1-c1ccc(Br)cc1 | -2.67% (inactive)
32 | COc1ccc(-c2ccc3c(c2)[C@@H]2[C@@H](CCN2C(=O)c2cccc(F)c2)[C@H](CO)N3)cc1 | 6.58% (inactive)
33 | COCCCn1c(CCC(=O)O)ccc1-c1ccc(F)cc1 | -1.42% (inactive)
34 | C[C@@H]1CN([C@H](C)CO)C(=O)c2cc(NC(=O)C3CCCCC3)ccc2O[C@@H](C)CCCCO[C@H]1CN(C)S(C)(=O)=O | 6.77% (inactive)
35 | CN(C)Cc1cn(CC[C@H]2CC[C@@H](NS(=O)(=O)c3ccccc3)[C@H](CO)O2)nn1 | -1.22% (inactive)
36 | CO[C@@H]1CN(C)C(=O)c2cc(NC(=O)c3ccccc3F)ccc2OC[C@H](C)NC[C@@H]1C | -5.95% (inactive)
37 | S=C1NC(c2ccccc2)=NCN1c1ccc(Br)cc1 | 80.9% (active)
38 | Cc1noc(C)c1S(=O)(=O)Nc1ccc2c(c1)CC(=O)N([C@@H](C)CO)C[C@H](C)[C@H](CN(C)S(=O)(=O)c1ccc(Cl)cc1)O2 | 10.3% (inactive)
39 | CO[C@@H]1CN(C)C(=O)c2ccc(NC(=O)c3ccccn3)cc2OC[C@@H](C)N(C(=O)C2CCCCC2)C[C@H]1C | -2.25% (inactive)
40 | CC(C)NC(=O)Nc1ccc2c(c1)C(=O)N([C@@H](C)CO)C[C@H](C)[C@H](CN(C)S(=O)(=O)c1ccc(Cl)cc1)OCCCC[C@H](C)O2 | -18.6% (inactive)
41 | C[C@@H]1CN([C@H](C)CO)S(=O)(=O)c2ccc(C#CC3CCCC3)cc2O[C@@H]1CN(C)Cc1cccnc1 | -39.6% (inactive)
42 | CO[C@@H]1CN(C)C(=O)c2ccc(NS(C)(=O)=O)cc2OC[C@H](C)N(C(=O)C2CC2)C[C@H]1C | -8.93% (inactive)
43 | COCCCNC(=O)[C@@]1(Cc2ccccc2)COC(c2ccc(OCCCO)cc2)=N1 | 4.46% (inactive)
44 | O=C(C[C@@H]1CC[C@@H](NC(=O)c2cccnc2)[C@H](CO)O1)NCCN1CCCCC1 | 6.21% (inactive)
45 | C[C@@H](NC(=O)C[C@H]1CC[C@H]2[C@@H](COC[C@@H](O)CN2C(=O)Nc2ccccc2)O1)c1ccccc1 | 6.72% (inactive)
46 | O=C(c1snnc1-c1ccccc1)N1CCOCC1 | 17.2% (inactive)
47 | CCCN(C)C[C@H]1Oc2ncc(-c3ccccc3OC)cc2C(=O)N([C@H](C)CO)C[C@H]1C | 7.87% (inactive)
48 | C[C@H](O)C#Cc1ccc([C@H]2[C@H](CO)N3CCCCN(C(=O)c4ccc(F)cc4)C[C@@H]23)cc1 | -4.78% (inactive)
49 | Cc1ccc(C(=O)C[n+]2cc(-c3ccccc3)n3c2CCCCC3)cc1 | 20.9% (inactive)
